Assay outcomes (PubChem)
Rows were chosen to be rich in hits. Some 0.9% of all compounds tested hit in one or more screens of this group.
PPARg SRC3 recr – promotes SRC-3 coactivator recruitment by human PPARgamma; P37231; biochemical PPARgamma/SRC-3 coactivator recruitment assay; activation, % at 8 µM; actives 0.26% (n = 200,000); AID 731; in the data active = activation above about 23%
Target sequence (P37231 whole entry, looked up): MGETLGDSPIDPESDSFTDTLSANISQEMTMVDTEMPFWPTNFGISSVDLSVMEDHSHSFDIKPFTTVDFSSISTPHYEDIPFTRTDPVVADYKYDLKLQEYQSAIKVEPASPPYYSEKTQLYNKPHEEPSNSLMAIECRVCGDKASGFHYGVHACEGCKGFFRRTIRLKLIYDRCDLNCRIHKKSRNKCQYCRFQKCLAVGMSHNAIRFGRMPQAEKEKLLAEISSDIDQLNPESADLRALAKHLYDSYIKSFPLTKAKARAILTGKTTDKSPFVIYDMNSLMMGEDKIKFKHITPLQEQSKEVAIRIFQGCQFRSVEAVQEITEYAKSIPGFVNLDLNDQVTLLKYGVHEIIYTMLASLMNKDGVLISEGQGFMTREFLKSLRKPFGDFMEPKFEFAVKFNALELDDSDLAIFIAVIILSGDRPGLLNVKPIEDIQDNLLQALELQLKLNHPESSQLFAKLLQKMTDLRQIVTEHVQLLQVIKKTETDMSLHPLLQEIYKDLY
PPARg SRC2 recr – agonists of SRC-2 recruitment by human PPARgamma; actives 0.34% (n = 200,000); activation, % at 8 µM; AID 1032; PPARgamma LBD-SRC-2 recruitment, biochemical; P37231
SRC1 TRFRET art – counter-screen for PPARgamma SRC-1 recruitment agonists: TR-FRET artefact; TR-FRET detection artefact counter-screen, emission ratio; active compounds read high; TR-FRET ratio at 8 µM; actives 0.34% (n = 99,000); AID 1051; in the data active = TR-FRET ratio above about 2300
SRC2 TRFRET art – TR-FRET artefact, counter-screen to PPARgamma/SRC-2 agonist assay. actives 0.4% (n = 200,000). active compounds read high. TR-FRET ratio at 8 µM; in the data active = TR-FRET ratio above about 2000
SRC3 TRFRET art – flags TR-FRET format artefacts in PPARgamma SRC-3 recruitment agonist screen | TR-FRET ratio at 8 µM | actives 0.39% (n = 99,000) | TR-FRET artefact counter-screen, PPARgamma/SRC-3 format; active compounds read high | AID 1048; in the data active = TR-FRET ratio above about 2000
PPARg SRC-1 ag – agonists of human PPARgamma SRC-1 coactivator recruitment | P37231 | PPARgamma-SRC-1 coactivator recruitment biochemical assay | activation, % at 8 µM | actives 0.41% (n = 200,000) | AID 631; in the data active = activation above about 19%
PPARg SRC2 conf – human PPARgamma SRC-2 recruitment agonism, confirmation. biochemical SRC-2 recruitment by PPARgamma. actives 52% (n = 790). shares compounds with PPARg SRC3 recr. activation, % at 8 µM
PPARg SRC1 conf – confirmation of agonists of SRC-1 recruitment by human PPARgamma. PPARgamma–SRC-1 coactivator recruitment biochemical assay. shares compounds with PPARg SRC3 recr. activation, % at 8 µM. actives 43% (n = 790); in the data active = activation above about 20%
PPARg SRC3 conf – human PPARgamma SRC-3 recruitment agonism, confirmation | shares compounds with PPARg SRC3 recr | biochemical PPARgamma-SRC-3 coactivator recruitment, agonist mode | activation, % at 8 µM | actives 29% (n = 790) | AID 1301; in the data active = activation above about 24%
Each line names hits and unclear results; the compound was inactive in the other large screens (follow-up assays come after a bar, where shown). Rule as the data show it, unless noted: active = activation above about 22%; inactive = the rest.

CCCCCCn1c(O)c(C=Nc2c(C)n(C)n(-c3ccccc3)c2=O)c(=O)[nH]c1=O	PPARg SRC2 recr 25 (no result: SRC1 TRFRET art, SRC3 TRFRET art)
CN(C)C(=O)Oc1ccc(Br)c2ccccc12	none
O=C(CSc1ccccc1)N1CCC2(CC1)OCCO2	none (no result: SRC1 TRFRET art, SRC3 TRFRET art)
O=C(N/N=C/c1c(O)n(CCc2ccccc2)c(=O)[nH]c1=O)c1ccncc1	SRC2 TRFRET art 2004
COc1ccc(-c2cc(=Nc3ccccc3)c3cc(C)ccc3o2)cc1	SRC1 TRFRET art 2615
CN(C)c1ccc(/C=C/c2cc[n+](C)c3ccccc23)cc1	PPARg SRC3 recr 61, PPARg SRC2 recr 61, SRC1 TRFRET art 3265, SRC2 TRFRET art 2947, SRC3 TRFRET art 2979, PPARg SRC-1 ag 83 | PPARg SRC2 conf 65 | PPARg SRC1 conf 49 | PPARg SRC3 conf 43
Cn1c(=O)cc(SCC(=O)N2CCC3(CC2)OCCO3)c2ccc(Cl)cc21	PPARg SRC3 recr 79, PPARg SRC2 recr 73, SRC2 TRFRET art 2539, PPARg SRC-1 ag 50 (no result: SRC1 TRFRET art, SRC3 TRFRET art) | PPARg SRC2 conf 28 | PPARg SRC1 conf inactive | PPARg SRC3 conf inactive
COc1ccc(-c2cc(=NCCC(=O)O)c3cc(C)ccc3o2)cc1	none
O=c1[nH]c(=O)n(Cc2ccccc2Cl)c(O)c1/C=C1/C=CC=N1	none
Nc1cc(Cl)c2nonc2c1[N+](=O)[O-]	none
